From PubChem BioAssay come the findings set out here.

Activity calls are given as the source filed them.

The assay is described as follows: growth of efflux-deficient E. coli DRC39 – strain DRC39, OD650, 48 h, E. coli filamentation inducers, primary screen (AID 1179).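 Also: screen aims at cell division blockers that make cells filament.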 The conditions noted are these: E. coli DRC39 delta-acrAB growth, higher = more signal, called active from +8 up or from −8 down.
For the compound `COc1ccccc1CN1C(=O)c2ccccc2[C@](Cc2ccccc2I)(C(=O)NCC(C)C)[C@@H]1c1ccc(CO)cc1`, the z-score was 1.29 (inactive).

Consider `C[N+](C)(C)CCCC[C@@H]1NC(=O)[C@@H]2C[C@H](C(=O)NCc3ccc(F)cc3)[C@H](c3ccc(O)cc3)N2C1=O`, for which the z-score was 0.577 (inactive). Take `CN1C(=O)C2C(C1=O)C1C=C(CCCO)C2C(C2CC2)N1Cc1cccc(OC(F)(F)F)c1` (stereo not drawn): the z-score is -0.377 (inactive).

On to `COC(=O)[C@@]1(Cc2ccccc2)[C@H]2c3cc(C(=O)N(C)C)n(Cc4ccc(S(C)(=O)=O)cc4)c3C[C@H]2CN1C(=O)c1ccccc1`, for which the z-score was -1.28 (inactive). For the compound `O=C1c2ccccc2[C@@]2(Cc3ccccc3N(Cc3ccccc3)C2=O)[C@H](c2ccc(CO)cc2)N1Cc1ccccc1Cl`, the z-score was 0.86 (inactive).

On to `O=C1C[C@@](C(=O)NCc2ccccc2)(c2ccc([N+](=O)[O-])cc2)[C@@H](c2ccc(CO)cc2)N1C1CCCCC1`, for which the z-score is 1.46 (inactive).

Consider `CC(C)c1nc2cc(Br)ccc2c(=O)o1`, for which the z-score was 1.24 (inactive). `CCOC(=O)C1=CCC(c2cc3ccccc3[nH]2)N(CCN2CC(C(=O)OCC)=CCC2c2cc3ccccc3[nH]2)C1` (stereo not drawn): the z-score was -0.732 (inactive). The figure for `O=C(NC1CC1)[C@@H]1c2ccccc2C(=O)N(CC23CC4CC(CC(C4)C2)C3)[C@H]1c1ccc(CO)cc1` is -0.428 (inactive).

In the case of `N#Cc1ccc(NN2C(C(O)C3CC=CCC3)C=CC3C(=O)N(c4ccccc4)C(=O)C32)cc1` (stereo not drawn), the z-score was 0.123 (inactive). The figure for `O=C(NCC(O)CO)C1N=C(c2ccc(OCCCO)cc2)N(c2ccccc2)O1` (stereo not drawn) is -0.003 (inactive). The figure for `CCCC[C@H]1OB(O)C[C@H]2C1=C(COc1ccccc1)C[C@H]1C(=O)C=CC(=O)[C@H]12` is 0.715 (inactive); for `COCCn1c(C(=O)N(C)C)cc2c1C[C@H]1CN(C(=O)c3ccccc3)[C@@](Cc3ccc(OC)cc3)(C(=O)OC)[C@@H]21` it is -0.289 (inactive).
